In PubChem BioAssay:
The source made the active and inactive calls. The rule behind the calls is not given here.

target: Pantothenate synthetase (Mycobacterium tuberculosis (strain ATCC 25618 / H37Rv)) (UniProt P9WIL5); test: Recombinant Mtb pantothenate synthetase (PanC) inhibitors, coupled enzyme, confirmatory (AID 375); details: coupled enzyme assay; at 10 µM, hits give high values;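 note: 0% = full reaction with vehicle and 100% = no enzyme background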
Sequence (P9WIL5 whole entry, looked up): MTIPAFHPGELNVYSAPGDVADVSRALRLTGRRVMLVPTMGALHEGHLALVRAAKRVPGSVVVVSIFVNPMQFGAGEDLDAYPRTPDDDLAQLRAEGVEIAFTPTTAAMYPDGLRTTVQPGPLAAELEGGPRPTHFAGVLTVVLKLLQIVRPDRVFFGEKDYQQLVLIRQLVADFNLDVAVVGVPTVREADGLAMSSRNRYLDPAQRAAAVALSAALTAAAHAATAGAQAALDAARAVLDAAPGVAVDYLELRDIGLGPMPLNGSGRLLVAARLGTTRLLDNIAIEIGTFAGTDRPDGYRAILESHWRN

Row | SMILES | inhibition
1 | CCOC(=O)N1CCN(C(=O)c2csc3c2CCCCC3)CC1 | 0% (inactive)
2 | CCOC(=O)c1nnc(-c2ccccc2)o1 | 2% (inactive)
3 | Cc1cccc(OCC(=O)N(Cc2cccs2)C2CCS(=O)(=O)C2)c1C (stereo not given) | 3% (inactive)
4 | CN1/C(=C\C(=O)C(F)F)C(C)(C)c2ccccc21 | 0% (inactive)
5 | CCOC(=O)C1=C(C)NC2=C(C(=O)CC(C)(C)C2)C1c1ccc(N(C)C)cc1 (stereo not given) | 0% (inactive)
6 | Cc1cc(NC(=O)C(C)(C)C)no1 | 0% (inactive)
7 | O=C(Nc1cccc2ccccc12)N1CCN(c2ccccc2)CC1 | 3% (inactive)
8 | CCCN(CCC)C(=O)CSc1nc2ccccc2c(=O)n1C1CCCC1 | 7% (inactive)
9 | CN(C)S(=O)(=O)n1cnc(-c2ccccc2)c1-c1ccccc1 | 4% (inactive)
10 | Cc1ccc(CNC(=O)C2CCN(S(=O)(=O)c3c(C)noc3C)CC2)cc1 | 3% (inactive)
11 | O=C(OCCCCN1C(=O)c2ccccc2C1=O)c1n[nH]c2ccccc12 | 2% (inactive)
12 | CCOC(=O)Cc1ccc(NS(=O)(=O)c2ccc(SC)cc2)cc1 | 0% (inactive)
13 | N#CCCNCC1(c2ccccc2)CCCC1 | 7% (inactive)
14 | N#Cc1ccc(CSc2nnc(-c3cccs3)n2-c2ccccc2)cc1 | 0% (inactive)
15 | CCOC(=O)N1CCC(=C2c3ccc(Cl)cc3CCc3cccnc32)CC1 | 5% (inactive)
16 | Cc1cc(C)n(-c2nnc(C)n2/N=C/c2ccco2)n1 | 1% (inactive)
17 | CCCn1c(N2CCN(CC(=O)NCc3cccs3)CC2)nc2ccccc21 | 9% (inactive)
18 | COc1ccc(OC)c(S(=O)(=O)N2CCC(C(=O)NCC3CCCO3)CC2)c1 (stereo not given) | 7% (inactive)
19 | c1ccc(CNc2c3c(nc4ncnn24)CCCC3)nc1 | 0% (inactive)
20 | Clc1ccc2c(c1)[C@H]1OCC[C@H]1[C@@H](c1ccco1)N2 | 3% (inactive)

Row | SMILES | inhibition
21 | O=C(Cn1nc(Cc2cccnc2)c2ccccc2c1=O)NCC1CCCO1 (stereo not given) | 0% (inactive)
22 | CCOCCn1c(CN2CCN(CC)CC2)nc2c1c(=O)n(C)c(=O)n2C | 0% (inactive)
23 | CCOC(=O)n1c(=O)oc2cc(S(=O)(=O)N3CCCCC3)ccc21 | 7% (inactive)
24 | O=C(CC(=O)c1cc(Cl)ccc1O)c1ccccc1 | 0% (inactive)
25 | CCc1nnc(-n2nc(C)cc2-c2ccccc2)n1N | 3% (inactive)
26 | Cc1noc(NS(=O)(=O)c2ccc(N)cc2)c1C | 0% (inactive)
27 | c1ccc(-c2cc(N3CCCCC3)ncn2)cc1 | 0% (inactive)
28 | CC(C)(C)SCCNC(=O)CSc1ccccc1 | 7% (inactive)
29 | CCOC(=O)N1CCN(C(=O)CN2C(=O)COc3ccc(C)cc32)CC1 | 6% (inactive)
30 | Cn1c(SCC(=O)O)nnc1C1CCCCC1 | 1% (inactive)
31 | CC1CC(C)CN(CC(=O)Nc2ccc(S(N)(=O)=O)cc2)C1 (stereo not given) | 0% (inactive)
32 | Cc1cc(C)n(CC(=O)n2c3c(c4ccccc42)CCCC3)n1 | 2% (inactive)
33 | [O-][n+]1onc2c1CCc1nnc(-c3ccccc3)cc1-2 | 0% (inactive)
34 | Cc1ccc(SCCC(=O)N(C)C)cc1 | 0% (inactive)
35 | Cc1ccc(NC(=O)N2CCC(c3nc4c(nnn4Cc4cccc(Cl)c4)c(=O)[nH]3)CC2)cc1 | 0% (inactive)
36 | COc1ccc(CCN2CC(O)=C(c3nc4ccccc4c(=O)[nH]3)C2=N)cc1OC | 0% (inactive)
37 | O=C(Nc1ccccc1)c1cccc(N2CCCC2=O)c1 | 6% (inactive)
38 | CC1=C(C#N)C(=O)NC(C)(C)C1 | 0% (inactive)
39 | COc1ccc(-c2onc(C)c2-c2ccccc2)c(O)c1 | 3% (inactive)
40 | O=C(NCc1ccccc1)C1CCN(S(=O)(=O)c2cccc3cccnc23)CC1 | 0% (inactive)
